Sampled rows, rich in hits. Any-hit rate of the full collection: about 28%.
CYP2C9 activ: CYP2C9 (human) activation. activation factor at 5 µM. recombinant CYP2C9, luciferin-H conversion, luminescence; stronger effect = higher value; factor 1 = untreated enzyme, 0 = blocked. AID 1024. hit rate 1.4% among 96,000. P11712;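 active means activation factor of 2 or more for CYP2C9 at a 5 µM dose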;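 further: 0 = sulfaphenazole-blocked wells and 1 = vehicle-only wells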
CYP2C9 inhib: blocks human cytochrome P450 2C9; P11712; CYP2C9 Supersomes, luciferin-H conversion, luminescence; inhibition, % at 5 µM; hit rate 20% among 96,000; AID 777;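 active means blocking of liver enzyme CYP2C9 beyond about 50% at 5 µM, limit read from the data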
CYP2C19 inhib: human CYP2C19 inhibition; hit rate 21% among 96,000; inhibition, % at 5 µM; AID 778; CYP2C19 Supersomes, luciferin-H EGE luminescence, 30 min; P33261;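 active means CYP2C19 inhibition above a set limit at 5 µM in the primary screen, cut at about 50% in these data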;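 further: plate controls were negative control wells for no effect and 2.5 mM tranylcypromine positive control for full effect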
Target sequence (P33261 whole entry, looked up): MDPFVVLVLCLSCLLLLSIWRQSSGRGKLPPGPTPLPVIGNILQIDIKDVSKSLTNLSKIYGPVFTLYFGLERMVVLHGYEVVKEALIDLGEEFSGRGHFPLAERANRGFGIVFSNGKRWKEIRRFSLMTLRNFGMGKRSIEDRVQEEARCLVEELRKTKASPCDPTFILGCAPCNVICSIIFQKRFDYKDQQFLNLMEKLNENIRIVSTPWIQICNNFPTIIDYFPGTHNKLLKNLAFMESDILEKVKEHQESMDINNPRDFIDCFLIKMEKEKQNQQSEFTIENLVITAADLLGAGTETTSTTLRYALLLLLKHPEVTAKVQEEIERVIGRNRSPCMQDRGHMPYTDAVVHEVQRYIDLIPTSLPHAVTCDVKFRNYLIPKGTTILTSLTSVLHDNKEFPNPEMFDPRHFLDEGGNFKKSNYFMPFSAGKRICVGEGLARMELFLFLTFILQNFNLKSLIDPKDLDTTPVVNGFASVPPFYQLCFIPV
PLK1 kinase inh: inhibitors of human PLK1 kinase | P53350 | recombinant PLK1 kinase, TR-FRET peptide phosphorylation | inhibition, % at 10 µM | hit rate 0.53% among 97,000 | AID 619;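 active means inhibition of 50% or more in the single-concentration screen; inactive means inhibition below 50%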;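 further: 0% = DMSO max control and 100% = H-89 dihydrochloride min control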
CYP2C19 act: increases human CYP2C19 enzyme activity. 96,000 tested, under 10 active. recombinant CYP2C19, luciferin-H EGE luminescence; stronger effect = higher value; 0 = fully inhibited enzyme, 1 = untreated enzyme. activation factor at 5 µM. P33261;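 active means activation factor of at least 2 at 5 µM in the primary screen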;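 further: 0 = wells with 2.5 mM tranylcypromine and 1 = vehicle-only wells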
Plk1 PBD FP: Plk1 (human) PBD binding inhibition. P53350. AID 693. hit rate 0.13% among 97,000. inhibition, %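 (tested at about 20 µM)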. Plk1 PBD phosphopeptide binding, fluorescence polarization; in the data active means inhibition above about 34%, passing the limit was not always enough
Starred values were filed as active, the others as inactive.

Results for CCC1=NN(C(=O)Cc2ccc(OC)cc2)C(O)(C(F)(F)F)C1 (centres undefined) ?
CYP2C9 activ: 0.9; CYP2C9 inhib: 10; CYP2C19 inhib: 53*; PLK1 kinase inh: -17; CYP2C19 act: 0.5; Plk1 PBD FP: -16

What do the screens show for `COc1ccc(N(C(=O)Cn2nnc3ccccc32)C(C(=O)NCc2ccco2)c2ccc(C)o2)cc1` (centres undefined)?
CYP2C9 activ: 0.4; CYP2C9 inhib: 58*; CYP2C19 inhib: 68*; PLK1 kinase inh: -12; CYP2C19 act: 0.3; Plk1 PBD FP: 16

How did COc1ccc(OC)c(N/C(=N\c2nc(C)cc(C)n2)NC(=O)c2ccco2)c1 do in these assays?
CYP2C9 activ: 0.4; CYP2C9 inhib: 56*; CYP2C19 inhib: 18; CYP2C19 act: 0.8

What do the screens show for `COC(=O)c1cc(Oc2ccc(C(=O)OC)cc2N)cc(C(=O)OC)c1`?
CYP2C9 activ: 0.7; CYP2C9 inhib: 35; CYP2C19 inhib: 38; PLK1 kinase inh: -2; CYP2C19 act: 0.6; Plk1 PBD FP: -4

What do the screens show for `COc1ccc(OC)c(S(=O)(=O)Nc2ccc(OCC(=O)O)cc2)c1`?
CYP2C9 activ: 1; CYP2C9 inhib: 2; CYP2C19 inhib: -4; PLK1 kinase inh: -9; CYP2C19 act: 1; Plk1 PBD FP: -31

What do the screens show for `CC(C)Sc1nc(N2CCOCC2)c2c(c1C#N)CC(C)(C)SC2`?
CYP2C9 activ: 0.1; CYP2C9 inhib: 95*; CYP2C19 inhib: 70*; CYP2C19 act: 0.3

How did Cn1c(SCc2ccccc2Cl)nc(C(F)(F)F)cc1=O do in these assays?
CYP2C9 activ: 0.9; CYP2C9 inhib: 14; CYP2C19 inhib: -3; PLK1 kinase inh: -3; CYP2C19 act: 1; Plk1 PBD FP: -16

How did COc1ccc(CCn2c(N3CCN(Cc4ccccc4)CC3)nc3c2c(=O)[nH]c(=O)n3C)cc1 do in these assays?
CYP2C9 activ: 0.6; CYP2C9 inhib: 43; CYP2C19 inhib: 62*; PLK1 kinase inh: 7; CYP2C19 act: 0.4; Plk1 PBD FP: -9

How did CC(NC(=O)Cn1cnnn1)C12CC3CC(CC(C3)C1)C2 (centres undefined) do in these assays?
CYP2C9 activ: 1; CYP2C9 inhib: 4; CYP2C19 inhib: 26; PLK1 kinase inh: 3; CYP2C19 act: 0.7; Plk1 PBD FP: 12

Results for CCN=C1SC(C(=O)Nc2ccccc2)CC(=O)N1CC (centres undefined) ?
CYP2C9 activ: 1.2; CYP2C9 inhib: -24; CYP2C19 inhib: 37; PLK1 kinase inh: -4; CYP2C19 act: 0.6; Plk1 PBD FP: -9

Results for CCOC(=O)COc1c(OC)cc(Cl)cc1C1Nc2ccccc2C(=O)N1c1cccc(C)c1 (centres undefined) ?
CYP2C9 activ: 0.1; CYP2C9 inhib: 95*; CYP2C19 inhib: 95*; PLK1 kinase inh: -9; CYP2C19 act: 0.1; Plk1 PBD FP: 9

What do the screens show for `Cc1ccc(NC(=O)CN2CCN(c3ccccn3)CC2)c(Cl)c1`?
CYP2C9 activ: 0.1; CYP2C9 inhib: 86*; CYP2C19 inhib: 55*; PLK1 kinase inh: -7; CYP2C19 act: 0.5; Plk1 PBD FP: -26

How did CCCC12CN3CC(C)(CN(C1)C3c1ccc3c(c1)OCO3)C2=O (centres undefined) do in these assays?
CYP2C9 activ: 1.3; CYP2C9 inhib: -25; CYP2C19 inhib: 73*; PLK1 kinase inh: -6; CYP2C19 act: 0.3; Plk1 PBD FP: -18

Results for CCOC(=O)c1ccc(NS(=O)(=O)N2CCCCCC2)cc1 ?
CYP2C9 activ: 0.3; CYP2C9 inhib: 68*; CYP2C19 inhib: 9; PLK1 kinase inh: -13; CYP2C19 act: 0.9; Plk1 PBD FP: -12

Results for CC(C)(C)n1nc2c(c1NC(=O)Cc1ccc(F)cc1)CSC2 ?
CYP2C9 activ: 0.3; CYP2C9 inhib: 68*; CYP2C19 inhib: 64*; PLK1 kinase inh: -13; CYP2C19 act: 0.4; Plk1 PBD FP: -12

Results for CC(C)C(=O)Nc1cc(C(F)(F)F)ccc1N1CCOCC1 ?
CYP2C9 activ: 0.8; CYP2C9 inhib: 21; CYP2C19 inhib: 11; PLK1 kinase inh: -5; CYP2C19 act: 0.9; Plk1 PBD FP: 21

Results for O=C(CCCCn1c(=O)c2ccccc2n(CC(=O)Nc2cccc(F)c2)c1=O)NCc1ccco1 ?
CYP2C9 activ: 0.3; CYP2C9 inhib: 75*; CYP2C19 inhib: 20; CYP2C19 act: 0.8

Results for Cc1cccc(S(=O)(=O)c2c(N)n(/N=C/c3ccccc3)c3nc4ccccc4nc23)c1 ?
CYP2C9 activ: 0.5; CYP2C9 inhib: 55*; CYP2C19 inhib: 2; PLK1 kinase inh: -8; CYP2C19 act: 1; Plk1 PBD FP: -14

Results for COc1ccccc1N1CCN(C(=O)c2ccc(C(C)(C)C)cc2)CC1 ?
CYP2C9 activ: 0.1; CYP2C9 inhib: 91*; CYP2C19 inhib: 75*; PLK1 kinase inh: -3; CYP2C19 act: 0.2; Plk1 PBD FP: -3

What do the screens show for `CCC1SC2=NC(C)=C(C(=O)OCCOC)C(c3ccc(C(=O)OC)cc3)N2C1=O` (centres undefined)?
CYP2C9 activ: 0.3; CYP2C9 inhib: 65*; CYP2C19 inhib: 65*; PLK1 kinase inh: 2; CYP2C19 act: 0.3; Plk1 PBD FP: -3

What do the screens show for `COc1ccc(NC(=O)c2cc(OC)c(OC)c(OC)c2)cn1`?
CYP2C9 activ: 0.6; CYP2C9 inhib: 42; CYP2C19 inhib: 56*; PLK1 kinase inh: 15; CYP2C19 act: 0.4; Plk1 PBD FP: -15

How did Cc1nn(-c2ccccc2)c(C)c1/C=N/NC(=O)c1cc(-c2ccc(Cl)s2)[nH]n1 do in these assays?
CYP2C9 activ: 0.8; CYP2C9 inhib: 16; CYP2C19 inhib: 22; PLK1 kinase inh: -10; CYP2C19 act: 0.8; Plk1 PBD FP: -27

How did FC(F)(F)c1ccc(CN2CCCCCC2)cc1 do in these assays?
CYP2C9 activ: 0.8; CYP2C9 inhib: 18; CYP2C19 inhib: 53*; PLK1 kinase inh: -13; CYP2C19 act: 0.5; Plk1 PBD FP: 2

What do the screens show for `Cc1cc(C)n2c(SCC(=O)Nc3ccc(Cl)cn3)nnc2n1`?
CYP2C9 activ: 0.8; CYP2C9 inhib: 16; CYP2C19 inhib: 36; PLK1 kinase inh: -15; CYP2C19 act: 0.6; Plk1 PBD FP: 8

What do the screens show for `Cc1ccc(S(=O)(=O)CC2CSc3nc(N)cc(=O)n32)cc1` (centres undefined)?
CYP2C9 activ: 1.2; CYP2C9 inhib: -18; CYP2C19 inhib: 33; PLK1 kinase inh: -7; CYP2C19 act: 0.7; Plk1 PBD FP: 9

How did COc1ccc(-c2nc(-c3ccccc3)c(-c3cc([N+](=O)[O-])ccc3C)[nH]2)cc1OC do in these assays?
CYP2C9 activ: 0.6; CYP2C9 inhib: 40; CYP2C19 inhib: 30; PLK1 kinase inh: -6; CYP2C19 act: 0.7; Plk1 PBD FP: 1

Results for Cc1cccc(-n2nnnc2SCC(=O)c2cc(C)n(CC3CCCO3)c2C)c1 (centres undefined) ?
CYP2C9 activ: 1.6; CYP2C9 inhib: -63; CYP2C19 inhib: 90*; CYP2C19 act: 0.1

How did Cc1csc2ncc(C(=O)N3CCCc4ccccc43)c(=O)n12 do in these assays?
CYP2C9 activ: 0.9; CYP2C9 inhib: 12; CYP2C19 inhib: 41; PLK1 kinase inh: -7; CYP2C19 act: 0.6; Plk1 PBD FP: -7

Results for Cc1ccc(NC2c3ncccc3C(=O)N2C2CCCCC2)cc1C (centres undefined) ?
CYP2C9 activ: 0.8; CYP2C9 inhib: 17; CYP2C19 inhib: 44; PLK1 kinase inh: -7; CYP2C19 act: 0.6; Plk1 PBD FP: 2
